IL-1B inflam inh – inhibitors of inflammasome signaling (IL-1 beta secretion) | THP-1 LPS/ATP IL-1B secretion, AlphaLISA, 16 h; hits give low values | activity change, % at 57.5 µM | 4.7% of 360,000 active; in the data active means activity change below about -50%; inconclusive means mostly about -30% to -49%
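THP-1 cells pretreated 1 hr with compounds (up to 57.5 uM final), then stimulated with LPS (250 ng/mL final) plus ATP (1.25 mM final); secreted IL-1B measured by AlphaLISA after 16 hr, decreased signal indicating inhibition.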
HT1080NT lethal – kills 2HG-producing HT-1080-NT fibrosarcoma cells; HT-1080-NT fibrosarcoma viability, CellTiter-Glo ATP luminescence, 48 h; Potency, µM (series often up to 46.1 µM), for inactives: at the highest dose activity, negative = less viability, usual class: cytotoxic; 1.6% of 360,000 active; AID 686970;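 further: NT is the 2HG producing partner of a matched IDH1 knockdown line; potency means the concentration at half of the fitted maximal effect; 0% = DMSO-treated cells and -100% = media-only wells without cells; nearly all actives have a fitted effect of over 55% in size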
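750 cells/well, RPMI + 5% FBS; 2 h settle, compound pin-transfer, 48 h at 37 degrees C. CellTiter-Glo 10 min RT, luminescence. Normalized to DMSO and media-only wells.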
uPA generation – blocks generation of uPA at the cell surface | cell surface uPA generation assay, qHTS | Potency, µM (highest dose often 38.3 µM), inactives show top-dose activity change, negative = inhibition, hits mostly inhibitors | 0.31% of 330,000 active; active means well fitted inhibition curve with a large enough effect; inconclusive means small, poorly fitted or top-dose-only effect; inactive means no such curve, though single readings can be large or run the other way; tested in mouse RAW 264.7 cells; further: potency means the concentration at half of the fitted maximal effect; nearly all actives have a fitted effect of over 55% in size
HT1080 IDH1KD tx – toxicity to HT-1080 IDH1 knockdown cells (counter line); HT-1080 IDH1 knockdown viability, ATP luminescence, 48 h; Potency, µM (titrated, usually from 46.1 µM), without a hit: at the top dose activity, negative = toxicity, actives largely listed as cytotoxic; 2% of 360,000 active; AID 686971;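 further: potency means the concentration at half of the fitted maximal effect; 0% = DMSO wells and -100% = cell-free medium wells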
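Assay cells: HT-1080 with IDH1 knockdown, 750 per well, RPMI/5% FBS. Exposure: 48 h at 37 °C following 2 h pre-incubation. Read: CellTiter-Glo luminescence; fitted concentration-response, curve class assigned.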
DT40 TDP1 CPT – DT40-hTDP1 cell growth loss with CPT. chicken DT40 Tdp1-/-;hTDP1 cells + 20 nM CPT, ATP luminescence, 48 h. Potency, µM (doses to about 46.2 µM), for the others: at the highest dose activity change, negative = growth inhibition, actives largely listed as inhibitors. 12% of 420,000 active. AID 686979; further: potency means the concentration at half of the fitted maximal effect; nearly all actives have a fitted effect of over 55% in size
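Cell growth measured by CellTiter-Glo luminescence after a minimum 48 h, 37 C compound exposure with 20 nM CPT in Tdp1-knockout DT40 cells stably expressing hTDP1, seeded 400/well; qHTS titration format.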
TDP1 cell noCPT – qHTS for Inhibitors of human tyrosyl-DNA phosphodiesterase 1 (TDP1): qHTS in cells in absence of CPT. DT40 Tdp1-/- hTDP1 cells, no CPT, ATP luminescence, 48 h. Potency, µM (series often up to 46.2 µM), inactives show top-dose activity change, negative = growth inhibition, usual class: inhibitors. 15% of 420,000 active. AID 686978, 2013; further: potency means the concentration at half of the fitted maximal effect; nearly all actives have a fitted effect of over 55% in size
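Growth kinetics read by CellTiter-Glo luminescence after ≥48 hr at 37 °C. Cells: DT40 Tdp1-/- stably carrying human TDP1, 400 per well, compound exposure in the absence of CPT (DMSO vehicle).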
Numbers without * were called inactive. Compounds with a hit are over-represented: about 19% of the library has one in this group of screens. Unless noted, the call rests on the fitted dose curve; in most records, active means well fitted curve in the direction sought with a large enough effect; inconclusive means small, poorly fitted or top-dose-only effect, or another doubt; inactive means no such curve, though single readings can be large; an effect the other way counts as inactive or inconclusive. Unless noted, on the % scale 0 is the no-effect control and ±100 the full control effect.

Screening COc1ccc(OC)c2c1C(=O)c1ccccc1C2=O returned IL-1B inflam inh -16, HT1080NT lethal -8%, uPA generation -9%, HT1080 IDH1KD tx -15%, DT40 TDP1 CPT -9% and TDP1 cell noCPT -29%.
Screening COc1ccc(/C=N/NC(=O)c2cc3c(OC)ccc(OC)c3[nH]2)cc1O returned IL-1B inflam inh -27, HT1080NT lethal 2.3µM*, uPA generation -14%, HT1080 IDH1KD tx 0.41µM*, DT40 TDP1 CPT 0.37µM* and TDP1 cell noCPT 0.21µM*.
CCOC(=O)c1c(C)c(C(=O)NCc2ccc(Cl)cc2)c(C)n1CC was read as DT40 TDP1 CPT inconclusive and TDP1 cell noCPT 26µM*.
For CCCn1c(=O)c2sccc2n2c(CCCC(=O)N3CCN(c4cccc(C)c4C)CC3)nnc12 the results were DT40 TDP1 CPT 21µM* and TDP1 cell noCPT 18µM*.
Screening O=c1[nH]c(C2CCN(S(=O)(=O)c3ccccc3C(F)(F)F)CC2)nc2c1nnn2Cc1cccc(F)c1 returned IL-1B inflam inh inconclusive, HT1080NT lethal inconclusive, uPA generation 2%, HT1080 IDH1KD tx 16µM*, DT40 TDP1 CPT inconclusive and TDP1 cell noCPT inconclusive.
`CCOc1ccc(NC(=O)c2c(Nc3ccccc3C)sc(C(=O)c3ccccc3)c2N)cc1` gave DT40 TDP1 CPT inconclusive and TDP1 cell noCPT 12µM*.
COc1ccc(NC(=O)C2(C)CCN2Cc2ccc3ccccc3c2)cc1OC (stereo not drawn) was read as IL-1B inflam inh -18, HT1080NT lethal -21%, HT1080 IDH1KD tx inconclusive, DT40 TDP1 CPT inconclusive and TDP1 cell noCPT inconclusive.
`Cc1c(C(=O)N2CCCc3ccccc32)oc2ccc(S(=O)(=O)N3CCOCC3)cc12` gave IL-1B inflam inh -16, HT1080NT lethal inconclusive, HT1080 IDH1KD tx inconclusive, DT40 TDP1 CPT 14µM* and TDP1 cell noCPT 11µM*.
`CCOC(=O)N1CCc2c(sc(NCc3ccc(OC)c(OC)c3OC)c2C(=O)Nc2ccc(OC)cc2OC)C1` gave DT40 TDP1 CPT inconclusive and TDP1 cell noCPT 16µM*.
Cc1ccc(NC(=O)C2CCN(S(=O)(=O)c3ccc4c(c3)NC(=O)C(C)S4)CC2)c(Cl)c1 (stereo not drawn) was read as IL-1B inflam inh inconclusive, HT1080NT lethal -26%, uPA generation inconclusive, HT1080 IDH1KD tx inconclusive, DT40 TDP1 CPT 13µM* and TDP1 cell noCPT 21µM*.
Screening COCC(=O)N1CCC[C@@]2(CCN(C(=O)Nc3ccc(OC)cc3)C2)C1 returned DT40 TDP1 CPT -11% and TDP1 cell noCPT 1%.
CCC(C)N(C(=O)COC(=O)c1ccc(=O)n(Cc2ccccc2)n1)C1CCS(=O)(=O)C1 (stereo not drawn) was read as IL-1B inflam inh 7, HT1080NT lethal 7%, uPA generation 0%, HT1080 IDH1KD tx 18%, DT40 TDP1 CPT 0% and TDP1 cell noCPT 1%.
O=c1c2cc(NC(=S)NC3CCCCC3)ccc2nc2n1CCCCC2 was read as IL-1B inflam inh inconclusive, HT1080NT lethal -16%, uPA generation -3%, HT1080 IDH1KD tx -13%, DT40 TDP1 CPT 18µM* and TDP1 cell noCPT inconclusive.
For O=C(/C=C/c1ccc(O)cc1)c1ccc(NC2=C(N3CCCCC3)C(=O)c3ccccc3C2=O)cc1 the results were IL-1B inflam inh inconclusive, HT1080NT lethal -19%, uPA generation -5%, HT1080 IDH1KD tx inconclusive, DT40 TDP1 CPT 1.3µM* and TDP1 cell noCPT 1.6µM*.
CCCN1Cc2cccc(C(=O)Nc3cc(C)cc(C)c3)c2C1=O was read as DT40 TDP1 CPT -14% and TDP1 cell noCPT inconclusive.
`COC(=O)C1=C(O)C(C(=O)OC)C(c2ccc(C)cc2)C(C#N)(C#N)C1c1ccc(C)cc1` (stereo not drawn) gave IL-1B inflam inh -5, HT1080NT lethal -24%, uPA generation 2%, HT1080 IDH1KD tx -26%, DT40 TDP1 CPT 5.2µM* and TDP1 cell noCPT 4.1µM*.
Cc1cccn2cc(-c3ccc(S(=O)(=O)N4CCCCC4)cc3)nc12 was read as IL-1B inflam inh -11, HT1080NT lethal -21%, uPA generation -1%, HT1080 IDH1KD tx -17%, DT40 TDP1 CPT inconclusive and TDP1 cell noCPT inconclusive.
CCCCC[C@@H](C)N1C[C@H](COCc2ccccc2)Oc2cc(N3CCC[C@H]3C(N)=O)ccc2S1(=O)=O was read as IL-1B inflam inh -11, HT1080NT lethal -18%, HT1080 IDH1KD tx -12%, DT40 TDP1 CPT 2.9µM* and TDP1 cell noCPT 6.5µM*.
Screening CCOC(=O)c1ccc(NC(=O)c2ccc3c(c2)C(=O)N(CC2CCCO2)C3=O)cc1 (stereo not drawn) returned IL-1B inflam inh 23, HT1080NT lethal -5%, uPA generation 4%, HT1080 IDH1KD tx -1%, DT40 TDP1 CPT inconclusive and TDP1 cell noCPT 18µM*.
For CCOC(=O)c1cnc2c(C)cc(C)cc2c1Nc1ccc(S(=O)(=O)Nc2ncccn2)cc1 the results were IL-1B inflam inh 22, HT1080NT lethal 4%, uPA generation -3%, HT1080 IDH1KD tx 2%, DT40 TDP1 CPT -10% and TDP1 cell noCPT -3%.
For COc1ccc(C)cc1NS(=O)(=O)c1cnc(N)nc1 the results were DT40 TDP1 CPT 2% and TDP1 cell noCPT -4%.
CCN(CC)C1=C(Cl)C(=O)C(Cl)C12OCCO2 (stereo not drawn) was read as HT1080NT lethal 21%, uPA generation -1%, HT1080 IDH1KD tx 16%, DT40 TDP1 CPT 3% and TDP1 cell noCPT -7%.
For CCOc1ccc(C(=O)c2cc([N+](=O)[O-])ccc2N2CCOCC2)cc1 the results were IL-1B inflam inh 8, HT1080NT lethal 0.037µM*, uPA generation -14%, HT1080 IDH1KD tx 0.026µM*, DT40 TDP1 CPT 0.13µM* and TDP1 cell noCPT 0.16µM*.
O=C(NCCCCCCCN1CCCCCCC1)C(C1CCCCC1)C1CCCCC1 was read as IL-1B inflam inh -82*, HT1080NT lethal -16%, uPA generation 0%, HT1080 IDH1KD tx inconclusive, DT40 TDP1 CPT 13µM* and TDP1 cell noCPT 15µM*.
For O=C(CSc1nnc(-c2ccc(F)cc2)c2ccccc12)NCC1CCCO1 (stereo not drawn) the results were IL-1B inflam inh 0, HT1080NT lethal 2%, uPA generation -13%, HT1080 IDH1KD tx -3%, DT40 TDP1 CPT -14% and TDP1 cell noCPT -16%.

High-throughput results: PubChem BioAssay, National Center for Advancing Translational Sciences (NCATS)
